The entries come from a sample that favours hits as a whole.
Vaccinia Venus: inhibitors of vaccinia virus (Venus reporter) | 330,000 tested, 0.46% active | AID 720580 | Vaccinia virus Venus reporter expression, fluorescence | Potency, µM (highest dose often 36.5 µM), hits mostly inhibitors; calls by dose curve; tested in A549 cells; further: nearly all actives have a fitted effect of over 30% in size
Marburg entry inh: blocks Marburg virus binding to or entry into cells | 300,000 tested, 1.8% active | Potency, µM (titrated, usually from 37.8 µM), usual class: inhibitors | Marburg virus pseudotyped entry inhibition, cell reporter | AID 540276; calls by dose curve; tested in HEK293 cells
LASV entry inh: inhibitors of Lassa virus binding or cell entry. AID 540256. Potency, µM (series often up to 37.9 µM), hits mostly inhibitors. 300,000 tested, 1.2% active. Lassa virus pseudotype entry inhibition, cell reporter; calls by dose curve; tested in HEK293 cells; further: nearly all actives have a fitted effect of over 50% in size
CHX counter: counter-screen hit for Shiga toxin inhibitors, cycloheximide; 300,000 tested, 12% active; max response, %; cell reporter, cycloheximide protein synthesis inhibition counterscreen; AID 2314; in the data active means max response mostly above about 13%, no sharp cut-off; inactive means mostly below about 14%; further: read at 38.3 µM for the half of the compounds with a filed dose
Shiga toxin inh: inhibitors of Shiga toxin in Vero cells | 290,000 tested, 9.2% active | Vero cells, Shiga toxin protein synthesis inhibition reporter | inhibition, % at 38.7 µM; in the data active means inhibition mostly above about 28%, no sharp cut-off; inactive means mostly below about 43%
VACV mCherry inh: vaccinia inhibition (mCherry reporter); Vaccinia virus mCherry reporter infection, fluorescence; Potency, µM (doses to about 36.5 µM), hits mostly inhibitors; 310,000 tested, 0.63% active; calls by dose curve; tested in A549 cells; further: nearly all actives have a fitted effect of over 35% in size
Large screens that a line does not name were inactive.

O=C(Cc1ccc([N+](=O)[O-])cc1)c1ccc(O)cc1O	CHX counter 16, Shiga toxin inh 61 (no result: Vaccinia Venus, Marburg entry inh, LASV entry inh, VACV mCherry inh)
C/C(CC(C)(C)C1CCCCC1)=N\NC(N)=S	Vaccinia Venus 18µM, Marburg entry inh inconclusive, LASV entry inh 16µM, VACV mCherry inh 11µM
Cc1cccc(-c2ccc([N+](=O)[O-])cc2CN2CCN(c3ncc(Cc4ccccc4)cn3)CC2)c1	VACV mCherry inh inconclusive (no result: Marburg entry inh, LASV entry inh, CHX counter, Shiga toxin inh)
CCOC(=O)c1ccc(NC(=S)N(CCCN2CCCC2)Cc2cccs2)cc1	Marburg entry inh inconclusive (no result: LASV entry inh)
CC(=O)C1=CN(CCc2c[nH]c3ccccc23)C(=O)NC1c1ccccc1 (stereo not drawn)	none (no result: Vaccinia Venus, LASV entry inh, CHX counter, Shiga toxin inh, VACV mCherry inh)
CCN1CCN(c2nc3ccccc3s2)CC1	Marburg entry inh inconclusive, LASV entry inh inconclusive, CHX counter 33, Shiga toxin inh 77 (no result: Vaccinia Venus, VACV mCherry inh)
COc1ccc(/C(C)=N/NC(=S)NCCc2ccccc2)cc1	Marburg entry inh inconclusive, LASV entry inh inconclusive
CC(C)(C)C(=O)N1CCN(c2nc3ccccc3s2)CC1	CHX counter 57, Shiga toxin inh 76 (no result: Vaccinia Venus, Marburg entry inh, LASV entry inh, VACV mCherry inh)
CN(C)CCCNC(=O)c1ccc(-c2nc(-c3ccc(Cl)cc3)cs2)cc1	Vaccinia Venus 22µM, Marburg entry inh inconclusive, LASV entry inh inconclusive, VACV mCherry inh inconclusive
O=C(Cc1ccccc1)NC(=S)Nc1ccc2oc(-c3ccccc3F)nc2c1	LASV entry inh inconclusive, Shiga toxin inh 50 (no result: VACV mCherry inh)
Cc1c(NC(=O)c2ccccc2N)cccc1C(=O)O	CHX counter 25, Shiga toxin inh 46 (no result: Vaccinia Venus, VACV mCherry inh)
O=C(Nc1ccc(S(=O)(=O)N2CCCC2)cc1)c1ccc2c(=O)n3c(nc2c1)CCCCC3	Marburg entry inh 2.5µM
Cc1cc(C)nc(NC(=O)c2ccc([N+](=O)[O-])o2)n1	none
O=C(Nc1ccc2oc(-c3ccncc3)nc2c1)c1ccc([N+](=O)[O-])o1	Vaccinia Venus inconclusive, Marburg entry inh inconclusive, CHX counter 32, Shiga toxin inh 53, VACV mCherry inh 10µM
Cc1ccc(/C=C/S(=O)(=O)NCC(=O)O)cc1	none
N/C(=N\OC(=O)C1CCCCC1)c1cccc([N+](=O)[O-])c1	LASV entry inh inconclusive, CHX counter 66, Shiga toxin inh 106
CN1C(=O)c2cccc(N(C)C)c2C1=O	LASV entry inh inconclusive
CCCn1nnc(NC(=O)c2ccc(Br)cc2)n1	CHX counter 45, Shiga toxin inh 99
COc1ccc(-c2noc(CCC(=O)NCc3ccco3)n2)cc1	CHX counter 17 (no result: Vaccinia Venus, Marburg entry inh, LASV entry inh, VACV mCherry inh)
C[C@@H](NC(=O)c1ncn(Cc2ccccc2)c1C(=O)N[C@H](C)c1ccccc1)c1ccccc1	none (no result: Marburg entry inh, LASV entry inh, CHX counter, Shiga toxin inh)
CCCn1nnc(NC(=S)NC(=O)Cc2ccccc2)n1	Vaccinia Venus inconclusive, VACV mCherry inh 2.2µM
COc1cccc2cc(C(C)N(CCCN3CCOCC3)C(=S)Nc3cc(C)cc(C)c3)oc12 (stereo not drawn)	Marburg entry inh inconclusive
N#CCn1cnc2c(oc3ccccc32)c1=O	CHX counter 13 (no result: Vaccinia Venus, Marburg entry inh, LASV entry inh, VACV mCherry inh)
Cc1nn(-c2ccccc2)c(Cl)c1/C=N/Nc1nncc(=O)[nH]1	CHX counter 12 (no result: Vaccinia Venus, Marburg entry inh, LASV entry inh, VACV mCherry inh)
Cc1nn(Cc2ccccc2)c(Cl)c1C(=O)NCCc1ccccc1	CHX counter 56, Shiga toxin inh 60 (no result: Vaccinia Venus, Marburg entry inh, LASV entry inh, VACV mCherry inh)
O=C(CSCc1ccccc1)Nc1ccc(S(=O)(=O)Nc2ncccn2)cc1	none
CCCCOC(=O)c1ccc(NC(=S)NC(=O)c2c(Cl)cnn2CC)cc1	none
CCOC(=O)c1cn2nc(SCc3ccccc3)nc2nc1C	CHX counter 39, Shiga toxin inh 52
COC(=O)N[C@@H](c1ccc(Cl)cc1)C(C(C)=O)C(=O)OC (stereo partly drawn)	none (no result: Vaccinia Venus, LASV entry inh, CHX counter, Shiga toxin inh, VACV mCherry inh)
COc1ccc(C(=O)OC(C)C(=O)NC(C)CCc2ccccc2)c(OC)c1 (stereo not drawn)	LASV entry inh inconclusive
COc1ccc(C2C(=O)c3ccccc3C2=O)cc1OC	Marburg entry inh inconclusive
COc1ccc(C2=NOC(C(=O)Nc3ccc4c(c3)OCO4)C2)cc1OC (stereo not drawn)	CHX counter 27.9, Shiga toxin inh 88.8
O=C(CCNS(=O)(=O)c1ccccc1)N1CCCCCC1	CHX counter 32 (no result: Vaccinia Venus, Marburg entry inh, LASV entry inh, VACV mCherry inh)
COc1ccc(C(=O)Cc2ccc3c(c2)OCO3)c(O)c1	Marburg entry inh inconclusive, LASV entry inh inconclusive, CHX counter 101, Shiga toxin inh active
Cc1ccc2c(cnn2C(=O)CCCC(=O)NCc2ccc(F)cc2)c1	CHX counter 11, Shiga toxin inh 26 (no result: Marburg entry inh, LASV entry inh)
O=C(Cc1ccccc1)N/N=C/c1ccc[nH]1	none (no result: Vaccinia Venus, Marburg entry inh, LASV entry inh, VACV mCherry inh)
COc1ccc(-c2cc(-c3ccccc3)nc(-c3ccc4c(c3)NC(=O)CO4)c2)cc1	none (no result: Vaccinia Venus, VACV mCherry inh)
CCOc1ccc(S(=O)(=O)NCCC(=O)N(C)Cc2cccs2)cc1	none (no result: CHX counter, Shiga toxin inh)
COc1ccc(OC)c([C@H]2/C(=C(\O)c3ccc(C)cc3)C(=O)C(=O)N2Cc2ccco2)c1	none (no result: Vaccinia Venus, LASV entry inh, CHX counter, Shiga toxin inh, VACV mCherry inh)
CN[C@H]1CCc2cc(OC)c(OC)c(OC)c2-c2ccc(N(C)CC(OC)OC)c(=O)cc21	none (no result: Vaccinia Venus, Marburg entry inh, LASV entry inh, VACV mCherry inh)
CCOc1ccc(-n2cc(-c3ccccc3)c3c(N4CCN(c5ccccc5OC)CC4)ncnc32)cc1	none (no result: Marburg entry inh, CHX counter, Shiga toxin inh)
O=C(NCC1Cc2cccc(-c3cncnc3)c2O1)C1CC1 (stereo not drawn)	none (no result: Marburg entry inh, LASV entry inh, CHX counter, Shiga toxin inh)
CCc1ccc(S(=O)(=O)/N=C2\C=CC(=O)c3ccccc32)cc1	none (no result: Vaccinia Venus, Marburg entry inh, LASV entry inh, VACV mCherry inh)
Clc1ccc(COc2ccccc2-c2ccnc3ncnn23)cc1	CHX counter 39, Shiga toxin inh 77 (no result: Vaccinia Venus, Marburg entry inh, LASV entry inh, VACV mCherry inh)
CCCCCNC(=O)C1CCC(Cn2c(=O)c3sccc3n(CC)c2=O)CC1 (stereo not drawn)	none (no result: Marburg entry inh, CHX counter, Shiga toxin inh)
Cc1ccc2c(c1)CN(CCNC(=O)c1cccc(Cn3cccn3)c1)CC(C)O2 (stereo not drawn)	none (no result: Marburg entry inh, LASV entry inh, CHX counter, Shiga toxin inh)
COc1ccc(C2=NN3C(C2)c2ccccc2OC3c2cccs2)cc1 (stereo not drawn)	Marburg entry inh inconclusive, CHX counter 59, Shiga toxin inh 63
COc1cccc(-c2nc(-c3ccccn3)no2)c1	Marburg entry inh 2.3µM, LASV entry inh 1.5µM (no result: Vaccinia Venus, VACV mCherry inh)
Cc1sc(NC(=S)NC(=O)CCc2ccccc2)c(C(N)=O)c1C	Vaccinia Venus inconclusive, Marburg entry inh inconclusive, LASV entry inh inconclusive, VACV mCherry inh inconclusive
CCNc1nc(Oc2ccccc2)nc(O[C@@H](C)C(=O)OCC)n1	none (no result: Vaccinia Venus, LASV entry inh, CHX counter, Shiga toxin inh, VACV mCherry inh)
CCOC(=O)C1=C(c2ccccc2)N=c2s/c(=C\c3cccc(O)c3)c(=O)n2C1c1cccs1 (stereo not drawn)	Vaccinia Venus inconclusive, Marburg entry inh inconclusive, LASV entry inh 16µM
CO/N=C/CC(=O)c1ccc(-c2ccccc2)cc1	CHX counter 18.0
CCOc1ccc(CNC(=O)C2CCN(S(=O)(=O)N3CCCCC3)CC2)cc1	none (no result: Marburg entry inh, CHX counter, Shiga toxin inh)
Cn1c2ccccc2c(=O)c2cc(C#Cc3ccsc3)ccc21	CHX counter 9.3 (no result: Marburg entry inh, LASV entry inh)
COc1ccccc1NC(=O)CNC(=O)c1ccccc1	none (no result: VACV mCherry inh)
C=C(C)C1CC=C(C)/C(=N/NC(=O)c2cccs2)C1 (stereo not drawn)	Marburg entry inh inconclusive, CHX counter 21.8, Shiga toxin inh 77.4
CC(=O)OC(C)(C)/C=C/C(=O)C(C)(O)C1[C@H](O)C[C@@]2(C)C3CC=C4C(CC[C@@H](O)C4(C)C)[C@]3(CO)C(=O)C[C@]12C (stereo partly drawn)	Vaccinia Venus 35µM, Marburg entry inh 0.25µM, LASV entry inh inconclusive, VACV mCherry inh 7.1µM
CC(=O)Nc1cccc(OCC(=O)Nc2ccc(F)cc2)c1	CHX counter 15

Assay outcomes deposited in PubChem by National Center for Advancing Translational Sciences (NCATS).
